High-throughput results as filed in PubChem.
Only some compounds are listed: those with a hit (about 1.9% of all), similar ones and a draw of the others.
PriA SSB inh: inhibitors of Klebsiella pneumoniae PriA binding to SSB C-terminal tail, primary screen, biochemical, AlphaScreen; PriA–SSB C-terminal tail interaction (Klebsiella pneumoniae); AlphaScreen SSBct-PriA binding, biotinylated peptide; inhibition, % at 33 µM; 0.6% of 430,000 active; in the data active means inhibition mostly above about 37%, no sharp cut-off; inactive means mostly below about 20%;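 further: plate controls were negative control peptide for no effect and reference peptide for full effect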
PrP UTR inh: inhibition of PrP 5' UTR reporter expression; inhibition, % (no concentration beside the values); cell-based PrP 5' UTR mRNA reporter, plate reader; 0.35% of 340,000 active; AID 488862, 2010; in the data active means inhibition above about 52%; further: 0 = median of the neutral control wells
BJeLR lethal: MLPCN primary cell-based screen for lethality selective to Ras in HRASV12 cells | BJeLR (HRASV12) viability, CellTiter-Glo ATP luminescence, 48 h | inhibition, % (test concentration not listed) | 0.17% of 300,000 active | AID 1554, 2009; in the data active means inhibition above about 50%
RecA intein inh: Mtb RecA intein splicing inhibitors, primary screen, biochemical, fluorescence, HTS | Protein RecA (Mycobacterium tuberculosis (strain ATCC 25618 / H37Rv)), P9WHJ3 | cell-free RecA intein splicing | inhibition, % (concentration not given with the values) | 0.75% of 290,000 active | AID 2221, 2009; in the data active means inhibition above about 30%;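 further: 0% = vehicle wells and 100% = reference inhibitor control wells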
PrPC TRFRET: inhibitors of human cell surface prion protein PrPC, primary screen, cell-based, TR-FRET; Major prion protein (Homo sapiens), P04156; TR-FRET read-out; inhibition, % at 13.8 µM; 0.43% of 370,000 active; in the data active means inhibition above about 24%; further: 0% = median of the test wells and 100% = reference compound wells
PfHsp40 yeast: rescue of yeast from PfHsp40 toxicity, primary screen, S. cerevisiae, ATP luminescence; S. cerevisiae expressing PfHsp40, growth rescue; growth rescue, % at 12.5 µM; 0.68% of 340,000 active; in the data active means growth rescue above about 28%, passing the limit was not always enough;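 further: yeast W303a lacking pdr1 and pdr3 grown in galactose medium; growth measured after three days at 30 °C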
PrPC confirm: confirmation of inhibitors of cell surface human prion protein, confirmation, cell-based, TR-FRET | shares compounds with PrPC TRFRET | 65% of 1,500 active | cell surface PrPC level | inhibition, % at 13.8 µM; in the data active means inhibition above about 25%
LD9 cytotox: cytotoxicity in LD9 cells, cytotoxicity control for cell surface PrPc inhibitor project, cell-based, luminescence, high throughput | luminescence viability | inhibition, % at 13.8 µM | shares compounds with PrPC TRFRET | 29% of 1,500 active; in the data active means inhibition above about 9.5%
Numbers without * were called inactive; ? = inconclusive; / = not tested or not shown.

SMILES	PriA SSB inh	PrP UTR inh	BJeLR lethal	RecA intein inh	PrPC TRFRET	PfHsp40 yeast	PrPC confirm	LD9 cytotox
COc1cc([N+](=O)[O-])cc(/C=N/NC(=O)c2cc(-c3ccccc3)nc3ccccc23)c1O	/	4	8	3	6	?	/	/
COc1cccc(C(=O)NCc2ccc3c(c2)cc(C)n3C)c1	15	-29	1	3	46*	-1	49*	0
Fc1ccc(-n2ncc3c(=S)nc[nH]c32)cc1	-9	/	/	/	/	/	/	/
CCNC(=O)c1ccc2nc(N)sc2c1	36	/	/	/	/	/	/	/
CCn1c(=O)c(C(=O)NCc2ccccn2)c(O)c2ccccc21	-7	-10	-1	/	30*	-1	40*	-5
N#Cc1ccc(Cl)cc1NC(=O)C(=O)NC[C@H](O)c1ccc2c(c1)CCO2	-9	/	/	/	/	/	/	/
CC1CCN(c2ccc(C(=O)Nc3ccc4c(c3)OCO4)cc2[N+](=O)[O-])CC1	39*	-6	7	7	74*	2	77*	4
CC(=O)N1CCc2cc(S(=O)(=O)Nc3ccc(C)cc3C)ccc21	-12	-14	-16	1	12	2	/	/
O=[N+]([O-])c1ccc(C(Nc2nccs2)c2ccc3cccnc3c2O)cc1 (stereo unspecified)	77	/	/	/	/	/	/	/
CCN(CC)S(=O)(=O)c1ccc(NC(=O)CSc2ncnc3ccccc23)cc1	-9	-3	-1	0	47*	5	60*	-13
NC(=O)CSc1nnc2n(-c3ccccc3)c(=O)c3c4c(sc3n12)CCCCC4	-13	-18	0	-2	51*	1	86*	-5
O=c1nc(N/N=C/c2ccccn2)cn[nH]1	/	-9	-6	/	25*	617*	23	9.5*
Cc1ccccc1C(=O)Nc1cccc(C(=O)NN=Cc2ccccn2)c1	-5	/	/	/	/	/	/	/
CCOC(=O)c1c(-c2ccc(F)cc2)csc1NC(=O)CSc1nc2c(c(-c3ccccc3)c1C#N)C(=O)CC(C)(C)C2	1	/	/	/	/	/	/	/
CC(=O)Nc1ccc(SCC(=O)Nc2nc3ccccc3s2)nn1	-3	/	/	/	/	/	/	/
CCOC(=O)/C=C/S(=O)(=O)c1ccc(NC(C)=O)cc1	-13	-21	-7	-1	89*	-2	-10	98*
O=C1COc2cc(O)ccc21	1	-6	/	/	28*	-1	16	-1
C[C@]12CCC(=O)C[C@@H]1CC[C@@H]1[C@@H]2CC[C@]2(C)[C@@H](O)CC[C@@H]12	2	-12	/	/	5	-1	/	/
O=C(NCc1ccccn1)c1coc(=O)c(Br)c1	8	-12	11	-3	27*	-1	-2	0
O=C(c1cc(COc2ccc3ncccc3c2)on1)N1CCCC1	-5	-2	4	11	42*	-1	42*	9
O=C(O)C(=Cc1ccccc1[N+](=O)[O-])c1ccc2c(c1)OCO2	/	/	/	/	27*	/	0	-7
Cc1cc(C)c2nc(NC(=O)c3c(F)cccc3F)sc2c1	-12	/	/	/	/	/	/	/
Cn1c(N2CCC(C(N)=O)CC2)nc2c1c(=O)n(Cc1ccc(Br)cc1)c(=O)n2C	-13	-1	-2	0	26*	0	29*	2
O=C(NCC1(O)CCc2ccccc2C1)c1ccccn1 (stereo unspecified)	-15	/	/	/	/	/	/	/
COc1ccc([C@H]2CC(=O)C=C(/C=C/Cc3ccccc3)C2)cc1	-2	-5	/	/	9	3	/	/
